Laboratory results as given in PubChem BioAssay AID1159580 (chemical genetic matrix, 2015).
Hit rate of the full screen: of about 5,500 compounds, about 2,000 (36%) were called active. Roughly 18% stayed inconclusive and do not appear here. No stated cut-off is given here; in the data, active means normalized growth mostly below about 0.91 (no sharp cut-off); inconclusive means no clear call, values can overlap the other calls; inactive means mostly above about 0.92. This is one part of the list.

Test: chemical genetic growth profiling, strain panel (AID 1159580);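 further: tested at 20 µM; growth read once vehicle control cultures reached saturation at 30 °C; 1 = growth at the plate median or of vehicle wells; lower values mean less growth of the strain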
Settings: growth OD

Measured: normalized growth

CC(=O)NO
inactive: S. cerevisiae deletion strains, locus YJL187C, strain SWE1, hits give low values 0.992 | S. cerevisiae deletion strains, locus YJR043C, strain POL32, hits give low values 1.07 | S. cerevisiae deletion strains, locus YJR066W, strain TOR1, hits give low values 0.993 | S. cerevisiae deletion strains, locus YKL009W, strain mrt4, hits give low values 0.989 | S. cerevisiae deletion strains, locus YKL068W, hits give low values 0.995 | S. cerevisiae deletion strains, locus YKL085W, strain MDH1 (second series), hits give low values 0.994 | S. cerevisiae deletion strains, locus YKL085W, strain MDH1, hits give low values 0.994 | S. cerevisiae deletion strains, locus YKL160W, strain elf1, hits give low values 0.961 | S. cerevisiae deletion strains, locus YKL190W, strain CNB1, hits give low values 1 | S. cerevisiae deletion strains, locus YKR001C, strain vps1, hits give low values 1.02 | S. cerevisiae deletion strains, locus YKR026C, strain gcn3, hits give low values 0.98 | S. cerevisiae deletion strains, locus YKR091W, strain srl3, hits give low values 0.985 | S. cerevisiae deletion strains, locus YLL001W, strain dnm1, hits give low values 0.922 | S. cerevisiae deletion strains, locus YLL026W, hits give low values 0.988 | S. cerevisiae deletion strains, locus YLL041C, strain sdh2, hits give low values 0.988 | S. cerevisiae deletion strains, locus YLR027C, strain aat2, hits give low values 0.981 | S. cerevisiae deletion strains, locus YLR039C, strain RIC1, hits give low values 0.711 | S. cerevisiae deletion strains, locus YLR058C, strain SHM2, hits give low values 0.988 | S. cerevisiae deletion strains, locus YLR102C, strain apc9, hits give low values 0.996 | S. cerevisiae deletion strains, locus YLR113W, strain HOG1, hits give low values 0.973 | S. cerevisiae deletion strains, locus YLR221C, strain rsa3, hits give low values 0.922 | S. cerevisiae deletion strains, locus YLR258W, strain gsy2, hits give low values 0.964 | S. cerevisiae deletion strains, locus YLR262C, strain YPT6 (second series), hits give low values 0.986 | S. cerevisiae deletion strains, locus YLR262C, strain YPT6, hits give low values 0.746 | S. cerevisiae deletion strains, locus YLR268W, strain sec22, hits give low values 0.965 | S. cerevisiae deletion strains, locus YLR320W, strain mms22, hits give low values 0.892 | S. cerevisiae deletion strains, locus YLR330W, strain CHS5, hits give low values 0.996 | S. cerevisiae deletion strains, locus YLR342W, strain FKS1 (second series), hits give low values 0.901 | S. cerevisiae deletion strains, locus YLR342W, strain FKS1, hits give low values 0.98 | S. cerevisiae deletion strains, locus YLR357W, strain rsc2, hits give low values 0.971 | S. cerevisiae deletion strains, locus YLR370C, strain arc18, hits give low values 0.949 | S. cerevisiae deletion strains, locus YLR371W, strain rom2, hits give low values 0.987 | S. cerevisiae deletion strains, locus YLR384C, strain iki3, hits give low values 0.983 | S. cerevisiae deletion strains, locus YLR418C, strain cdc73, hits give low values 0.851 | S. cerevisiae deletion strains, locus YML016C, strain PPZ1, hits give low values 0.993 | S. cerevisiae deletion strains, locus YML032C, strain rad52, hits give low values 0.951 | S. cerevisiae deletion strains, locus YML120C, strain ndi1, hits give low values 0.948 | S. cerevisiae deletion strains, locus YML124C, strain tub3, hits give low values 0.995 | S. cerevisiae deletion strains, locus YMR058W, strain fet3, hits give low values 0.988 | S. cerevisiae deletion strains, locus YMR078C, strain ctf18, hits give low values 0.991 | S. cerevisiae deletion strains, locus YMR125W, strain sto1, hits give low values 0.963 | S. cerevisiae deletion strains, locus YMR129W, hits give low values 0.99 | S. cerevisiae deletion strains, locus YMR205C, strain PFK2, hits give low values 0.951 | S. cerevisiae deletion strains, locus YMR223W, strain ubp8, hits give low values 0.968 | S. cerevisiae deletion strains, locus YMR231W, strain pep5, hits give low values 0.987 | S. cerevisiae deletion strains, locus YMR307W, strain GAS1, hits give low values 1.17 | S. cerevisiae deletion strains, locus YNL067W, strain RPL9B, hits give low values 0.949 | S. cerevisiae deletion strains, locus YNL071W, strain lat1, hits give low values 0.976 | S. cerevisiae deletion strains, locus YNL183C, strain NPR1, hits give low values 0.968 | S. cerevisiae deletion strains, locus YNL209W, strain ssb2, hits give low values 0.985 | S. cerevisiae deletion strains, locus YNL233W, strain BNI4, hits give low values 0.939 | S. cerevisiae deletion strains, locus YNL248C, strain rpa49, hits give low values 0.956 | S. cerevisiae deletion strains, locus YNL250W, strain rad50, hits give low values 0.976 | S. cerevisiae deletion strains, locus YNL271C, strain bni1, hits give low values 0.984 | S. cerevisiae deletion strains, locus YNL298W, strain CLA4, hits give low values 0.993 | S. cerevisiae deletion strains, locus YNL307C, strain MCK1, hits give low values 0.978 | S. cerevisiae deletion strains, locus YNL322C, strain KRE1 (second series), hits give low values 0.957 | S. cerevisiae deletion strains, locus YNR049C, strain mso1, hits give low values 0.977 | S. cerevisiae deletion strains, locus YNR052C, strain pop2, hits give low values 0.97 | S. cerevisiae deletion strains, locus YOL012C, strain htz1 0.899 | S. cerevisiae deletion strains, locus YOL147C, strain pex11, hits give low values 0.992 | S. cerevisiae deletion strains, locus YOR001W, strain rrp6, hits give low values 1.01 | S. cerevisiae deletion strains, locus YOR061W, strain CKA2, hits give low values 1 | S. cerevisiae deletion strains, locus YOR069W, strain VPS5, hits give low values 1.01 | S. cerevisiae deletion strains, locus YOR070C, strain gyp1, hits give low values 0.979 | S. cerevisiae deletion strains, locus YOR080W, strain dia2, hits give low values 0.977 | S. cerevisiae deletion strains, locus YOR083W, strain WHI5, hits give low values 0.962 | S. cerevisiae deletion strains, locus YOR106W, strain vam3, hits give low values 0.975 | S. cerevisiae deletion strains, locus YOR136W, strain idh2, hits give low values 0.989 | S. cerevisiae deletion strains, locus YOR144C, strain elg1, hits give low values 0.996 | S. cerevisiae deletion strains, locus YOR184W, strain ser1, hits give low values 0.974 | S. cerevisiae deletion strains, locus YOR231W, strain MKK1, hits give low values 0.992 | S. cerevisiae deletion strains, locus YOR265W, strain rbl2, hits give low values 0.986 | S. cerevisiae deletion strains, locus YOR270C, strain vph1, hits give low values 0.944 | S. cerevisiae deletion strains, locus YOR290C, strain snf2, hits give low values 0.948 | S. cerevisiae deletion strains, locus YOR316C, strain cot1, hits give low values 0.996 | S. cerevisiae deletion strains, locus YPL051W, strain arl3, hits give low values 0.985 | S. cerevisiae deletion strains, locus YPL078C, strain atp4, hits give low values 0.97 | S. cerevisiae deletion strains, locus YPL106C, strain sse1, hits give low values 0.969 | S. cerevisiae deletion strains, locus YPL240C, strain hsp82, hits give low values 0.983 | S. cerevisiae deletion strains, locus YPL256C, strain CLN2, hits give low values 0.994 | S. cerevisiae deletion strains, locus YPR119W, strain clb2, hits give low values 1 | S. cerevisiae deletion strains, locus YPR141C, strain kar3, hits give low values 1 | S. cerevisiae deletion strains, locus YPR163C, strain tif3, hits give low values 0.984 | S. cerevisiae deletion strains, locus YPR167C, strain met16, hits give low values 0.983 | S. cerevisiae deletion strains, strain wtn01, hits give low values 0.969 | S. cerevisiae strains, strain wild type, hits give low values 0.981
